Measurements as given in PubChem BioAssay AID504834 (National Center for Advancing Translational Sciences (NCATS), 2011).
Several values for one entry are separate records, joined by “and”; a condition that tells them apart may be missing. Equal values may be shown once. About 22,000 (6.9%) of roughly 320,000 compounds were called active. Another 27% or so got no clear call; they are omitted. Calls follow the shape of the dose curve; as a rule, active = well fitted inhibition curve with a large enough effect; inconclusive = small, poorly fitted or top-dose-only effect, or another doubt; inactive = no such curve, though single readings can be large or run the other way. Only a selection was taken, and actives are over-represented in it overall. A structure can be active in one record and inactive in another.

Test: Primary qHTS for delayed death inhibitors of the malarial parasite plastid, 96 hour incubation
Settings: P. falciparum luciferase reporter growth; series mostly up to 28.7 µM; activity change, negative = inhibition: at the top concentration
Excerpt: The goal of this screen is to discover new antimalarial compounds that act by inhibiting the development of the apicoplast in the malarial parasite Plasmodium falciparum. The biochemical processes that make this organelle essential for erythrocytic stage parasites are not well understood. However, antibiotics such as azithromycin and tetracycline, which target the apicoplast translational machinery, have a potent antimalarial effect.
We have developed a cell-based assay that measures parasite growth based on the expression of an integrated copy of a firefly luciferase reporter. To detect small molecules that cause this "delayed death" phenotype, erythrocytes infected with the luciferase-expressing parasites were incubated with compounds for either one or two generations, corresponding to 48 and 96 hours, respectively. Compounds that inhibit parasite growth in the second generation, but not the first, should be enriched in antimalarials that target the apicoplast. Growth inhibition is detected by a decrease in luciferase activity.
Assay Provider: David Fidock and Eric Ekland, Columbia University
Keywords: NIH Roadmap, MLPCN, MLI, MLSMR, qHTS, NCGC, qHTS, malaria, luciferase, viability
Four microliters of infected erythrocytes (2% hematocrit, 0.05% parasitemia final concentration) in culture medium were dispensed and the plates incubated for 96 hours at 37 C in 5% CO2. Two microliters of luciferase detection reagent was added and luminescence was detected by a ViewLux (PerkinElmer) reader.
% is scaled to controls: 0 for no effect and ±100 for the full control effect; potency is read from the fitted curve at half-maximal effect.

SMILES | activity change, negative = inhibition | Potency
COc1ccc(-c2nnc(SCC(=O)c3cccs3)o2)c(OC)c1 | 7.45% (inactive) | 
O=C(c1ccccc1)N1CCN(C(=O)c2cc3nc(-c4ccccc4)cc(C(F)(F)F)n3n2)CC1 | -1.61% (inactive) | 
O=C(NCc1cccnc1)c1cc(S(=O)(=O)N2CCOCC2)c(Cl)cc1Cl | 2.43% (inactive) | 
COC(=O)c1sccc1NC(=S)Nc1ccc(C)cc1 | 2.1% (inactive) | 
O=S(=O)(c1ccc(Br)cc1)n1ccc2ccccc21 |  | 2.62 µM (active)
CC1=NN(C(=O)CCc2ccccc2O)C(O)(C(F)(F)F)C1 (configuration not stated) | -3.05% (inactive) | 
O=C(NCCc1ccc(Cl)cc1)C1CCCN1C(=O)NCc1ccccc1 (configuration not stated) | 34.6% (inactive) | 
CSc1ccccc1NC(=O)COC(=O)CCCOc1ccc(C)cc1 | 21.6% (inactive) | 
CSc1nsc(SCC(=O)Nc2cc(C(=O)O)ccc2C)n1 | 1.89% (inactive) | 
C#CCOCCOCCOCCNc1nc(N2CCN(C(=O)[C@H](C(C)C)n3cc(CCO)nn3)CC2)nc(N2CCN(C(=O)[C@H](C(C)C)n3cc(CCO)nn3)CC2)n1 | -0.171% (inactive) | 
O=C(NCCS(=O)(=O)N1CCN(c2ccc(F)cc2)CC1)c1ccc2c(c1)OCO2 | 23.3% (inactive) | 
O=C(NCCSCc1ccccc1)c1ccc(Cl)c(S(=O)(=O)N2CCOCC2)c1 |  | 11.7 µM (active)
CC(C)CCNC(=O)c1cccnc1Sc1ccccc1 | 55.7% (inactive) | 
O=C(CN1C(=O)NC2(CCCCCC2)C1=O)NCc1cccs1 | 24.4% (inactive) | 
CCOC(=O)N1CCN(C(=O)COC(=O)c2cccc(S(C)(=O)=O)c2)CC1 | 13.7% (inactive) | 
COC(=O)c1ccccc1NC(=O)CSc1nnnn1C | -13.6% (inactive) | 
COc1ccc2c(C)c(CCC(=O)NC3CC3)c(=O)oc2c1C |  | 4.15 µM (active)
COc1ccccc1/C=C/C(=O)NC(=S)N1CCOCC1 | 1.93% (inactive) | 
O=C1OC(/C=C/c2ccccc2)=NC/1=C/c1ccco1 | 41.8% (inactive) | 
COc1ccc(C(=O)NCC2CCCN2S(=O)(=O)c2cccs2)cc1OC (configuration not stated) | -4.53% (inactive) | 
CC(=O)Nc1cccc(C(=O)Nc2nc(C)cs2)c1 | 56.8% (inactive) | 
CCCCn1c(SCC(=O)N2CCOCC2)nc2c1c(=O)n(C)c(=O)n2C |  | 11.7 µM (active)
CCNS(=O)(=O)c1ccc(NC(=O)Nc2cccc(C(F)(F)F)c2)cc1 | 14.7% (inactive) | 
O=C(Nc1ccc(Br)cc1)c1cc(S(=O)(=O)Nc2ccccn2)ccc1Cl | 9.51% (inactive) | 
COc1ccc(Nc2ccc([N+](=O)[O-])cn2)cn1 | 5.89% (inactive) | 
CCOC(=O)c1cccc(NC(=O)CN2C(=O)C3CC=CCC3C2=O)c1 (configuration not stated) | -20.6% (inactive) | 

SMILES | activity change, negative = inhibition | Potency
Oc1ccc(CN2CCN(c3ncccn3)CC2)cc1 | -25.8% (inactive) | 
CCCS(=O)(=O)N1CCC(CCOc2ccccc2)(C(=O)OCC)CC1 | -21.7% (inactive) | 
CC(=O)c1ccc(S(=O)(=O)Nc2ccc(C(=O)NCC(c3ccccc3)N(C)C)cc2)cc1 (configuration not stated) | -1.6% (inactive) | 
CC1CCN(C(=O)CCNC(=O)c2ccccc2)CC1 | 0% (inactive) | 
COc1cccc(-c2nn(-c3ccccc3)cc2/C=C(\C#N)C(=O)NCCCn2ccnc2)c1 |  | 1.65 µM (active)
O=C(O)CCCCCCCCc1cn(CN2C(=O)c3ccccc3C2=O)nn1 | 91.8% (inactive) | 
Cc1cccc(NC(=O)c2nc[nH]c2C(=O)NCC(=O)OCc2ccccc2)c1 | 22.3% (inactive) | 
Cc1cc(C)n(-c2nc(C(F)(F)F)nc3ccccc23)n1 | 14% [at 5.75 µM] (inactive) | 
COCCOC(=O)C1=C(C)N=c2s/c(=C\c3cccs3)c(=O)n2C1c1cccs1 (configuration not stated) |  | 8.28 µM (active)
Cn1cc(C(=O)c2ccc(Cl)cc2Cl)cc1C(=O)NN | -3.08% (inactive) | 
CCc1nccn1S(=O)(=O)c1cccc([N+](=O)[O-])c1 | 1.85% (inactive) | 
CC(=O)Nc1ccc(OCC(O)CN2CCN(c3ccccc3Cl)CC2)cc1 (configuration not stated) |  | 3.7 µM (active)
CC1CCC(NS(=O)(=O)c2ccc3c(c2)CC(=O)N3)CC1 (configuration not stated) | -7.2% (inactive) | 
CC(=O)N(CC(O)CO)c1c(I)c(C(=O)NCC(O)CO)c(I)c(C(=O)NCC(O)CO)c1I (configuration not stated) |  | inactive and 13.5 µM (active)
O=C(CCc1nnc2ccc(NCc3ccccc3Cl)nn12)NCC1CCN(C2CCCC2)C1 (configuration not stated) |  | 5.22 µM (active)
Cc1nnc(NC(=O)/C=C/c2ccco2)s1 | 5.24% (inactive) | 
COc1ccc(-n2cc(CN(C)Cc3n[nH]c(=O)[nH]3)c(-c3cccc(F)c3)n2)cc1 | 1.24% (inactive) | 
CC(C)(C)c1ccc(SCCc2ccncc2)cc1 | -26.6% (inactive) | 
CC(C)C(=O)N1c2ccccc2NC2=C(C(=O)CCC2)C1c1ccc(N(C)C)cc1 (configuration not stated) |  | 2.33 µM (active)
COc1ccc(CCNC(=O)COc2ccc3c(c2)OCO3)cc1 | -6.72% (inactive) | 
CNC(=O)C1CC(=O)N(Cc2ccc3c(c2)OCO3)C(=Nc2ccc(F)cc2)S1 (configuration not stated) |  | 6.57 µM (active)
CC(C)C[C@@H](CO)N1CCN(Cc2ccc(O)cc2)CCC1=O | 78.9% (inactive) | 
NC1=NN(c2cccc(C(=O)O)c2)C(=O)C1 |  | 13.1 µM (active)
COc1ccc([N+](=O)[O-])cc1N(CC(O)CN(CC(C)C)CC(C)C)S(=O)(=O)c1ccc(C)cc1 (configuration not stated) | -6.94% (inactive) | 
O=S(=O)(c1cc(Cl)ccc1Cl)N1CCN(Cc2ccco2)CC1 | 2.9% (inactive) | 
Cc1ccc(NC(=O)C/C(N)=N/O)cc1Cl | -9.25% (inactive) | 
